Experimental data reported in the supplement of paper PMC10849652.
About 7,900 targets were measured; listed, in parts, are those with a hit and a random draw of the rest. About 0.6% of all pairs of compound and target were hits. Unmarked numbers belong to inactive results.

Tests used:
Assay in all cases: log2 fold change, soluble protein after heating vs DMSO (PISA); higher = thermal stabilisation; K562 cells, 10 uM, 30 min; active = over 0.2 and 3.5 SD of the protein, either way, in both replicates (recomputed)
[1] = compound: CC1=C(C=C(C=C1)NC(=O)C2=CC(=CC=C2)C(C)(C)C#N)NC3=CC4=C(C=C3)N=CN(C4=O)C
Summary of the method: (§1)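 K562 cells at 2×10^6 cells/mL were treated for 30 min with 10 μM compound, and aliquots were heated for 3 min over 48°C-58°C before pooling. Extraction used PBS with 0.5% NP-40 at 4°C, and soluble protein was the supernatant after 21,000xg for 90 min, measured by TMTpro 16plex LC-MS/MS with channel sums equalised. Thermal stability values, relative to control samples and from duplicates, are log2 fold changes.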

[2] = compound: CC1=C(C=C(C=C1)NC(=O)C2=CC(=CC=C2)N(C)C)NC(=O)C3=CC=C(C=C3)O
Summary of the method: as §1

[3] = compound: CC1=CC=C(C=C1)SC2=C3C=C(SC3=CN=C2)C(=O)N
Summary of the method: as §1

[4] = compound: CC1=NC(=CC=C1)C2=C(N=C(N2)C(C)(C)C)C3=CC4=NC=CN=C4C=C3
Summary of the method: as §1

Nexturastat A = compound: CCCCN(Cc1ccc(C(=O)NO)cc1)C(=O)Nc1ccccc1 [Nexturastat A]
Summary of the method: as §1

vemurafenib = compound: CCCS(=O)(=O)Nc1ccc(F)c(C(=O)c2c[nH]c3ncc(-c4ccc(Cl)cc4)cc23)c1F [vemurafenib]
Summary of the method: as §1

[5] = compound: CCCS(=O)(=O)Nc1ccc(F)c(C(=O)c2c[nH]c3ncc(Cl)cc23)c1F
Summary of the method: as §1

[6] = compound: CCCc1cc(C)[nH]c(=O)c1CNC(=O)c1cc(-c2ccnc(N3CCN(C)CC3)c2)cc2c1cnn2C(C)C
Summary of the method: as §1

givinostat = compound: CCN(CC)Cc1ccc2cc(COC(=O)Nc3ccc(C(=O)NO)cc3)ccc2c1 [givinostat]
Summary of the method: as §1

barasertib = compound: CCN(CCCOc1ccc2c(Nc3cc(CC(=O)Nc4cccc(F)c4)[nH]n3)ncnc2c1)CCOP(=O)(O)O [barasertib]
Summary of the method: as §1

[7] = compound: CC[C@@H]1C(=O)N(C)c2cnc(Nc3ccc(C(=O)NC4CCN(C)CC4)cc3OC)nc2N1C1CCCC1
Summary of the method: as §1

volasertib = compound: CC[C@@H]1C(=O)N(C)c2cnc(Nc3ccc(C(=O)N[C@H]4CC[C@H](N5CCN(CC6CC6)CC5)CC4)cc3OC)nc2N1C(C)C [volasertib]
Summary of the method: as §1

[8] = compound: CC[C@H](C)N1C=C(C2=C(C=C(C=C21)C3=CN=C(C=C3)N4CCNCC4)C(=O)NCC5=C(C=C(NC5=O)C)C)C
Summary of the method: as §1

epoxomicin = compound: CC[C@H](C)[C@@H](C(=O)N[C@@H]([C@@H](C)O)C(=O)N[C@@H](CC(C)C)C(=O)[C@]1(CO1)C)NC(=O)[C@H]([C@@H](C)CC)N(C)C(=O)C [epoxomicin]
Summary of the method: as §1

[9] = compound: CCn1c(C(=O)N(C2CC2)C2CC2)cc2c3c(ncn3C)c(Nc3cc(C)n(C)n3)nc21
Summary of the method: as §1

[10] = compound: CCn1cc(-c2ccnc3[nH]c(-c4cccc(CN(C)C)c4)cc23)c(-c2ccc(NC(=O)N(C)C)cc2)n1
Summary of the method: as §1

[11] = compound: CN(C)CC(=O)Nc1ccc2[nH]c(=O)c3ccccc3c2c1
Summary of the method: as §1

rosiglitazone = compound: CN(CCOC1=CC=C(C=C1)C[C@H]2C(=O)NC(=O)S2)C3=CC=CC=N3 (racemic) [rosiglitazone]
Summary of the method: as §1

[12] = compound: CN1C2=C(C3=C1C(=O)N(N=C3)CC4=CC(=CC=C4)N)SC(=C2)S(=O)C
Summary of the method: as §1

[13] = compound: CN1CCC(CNc2ccc3ncc(-c4cccc(OC(F)(F)F)c4)n3n2)CC1
Summary of the method: as §1

UniProt O95486, sequence (O95486 whole entry, looked up): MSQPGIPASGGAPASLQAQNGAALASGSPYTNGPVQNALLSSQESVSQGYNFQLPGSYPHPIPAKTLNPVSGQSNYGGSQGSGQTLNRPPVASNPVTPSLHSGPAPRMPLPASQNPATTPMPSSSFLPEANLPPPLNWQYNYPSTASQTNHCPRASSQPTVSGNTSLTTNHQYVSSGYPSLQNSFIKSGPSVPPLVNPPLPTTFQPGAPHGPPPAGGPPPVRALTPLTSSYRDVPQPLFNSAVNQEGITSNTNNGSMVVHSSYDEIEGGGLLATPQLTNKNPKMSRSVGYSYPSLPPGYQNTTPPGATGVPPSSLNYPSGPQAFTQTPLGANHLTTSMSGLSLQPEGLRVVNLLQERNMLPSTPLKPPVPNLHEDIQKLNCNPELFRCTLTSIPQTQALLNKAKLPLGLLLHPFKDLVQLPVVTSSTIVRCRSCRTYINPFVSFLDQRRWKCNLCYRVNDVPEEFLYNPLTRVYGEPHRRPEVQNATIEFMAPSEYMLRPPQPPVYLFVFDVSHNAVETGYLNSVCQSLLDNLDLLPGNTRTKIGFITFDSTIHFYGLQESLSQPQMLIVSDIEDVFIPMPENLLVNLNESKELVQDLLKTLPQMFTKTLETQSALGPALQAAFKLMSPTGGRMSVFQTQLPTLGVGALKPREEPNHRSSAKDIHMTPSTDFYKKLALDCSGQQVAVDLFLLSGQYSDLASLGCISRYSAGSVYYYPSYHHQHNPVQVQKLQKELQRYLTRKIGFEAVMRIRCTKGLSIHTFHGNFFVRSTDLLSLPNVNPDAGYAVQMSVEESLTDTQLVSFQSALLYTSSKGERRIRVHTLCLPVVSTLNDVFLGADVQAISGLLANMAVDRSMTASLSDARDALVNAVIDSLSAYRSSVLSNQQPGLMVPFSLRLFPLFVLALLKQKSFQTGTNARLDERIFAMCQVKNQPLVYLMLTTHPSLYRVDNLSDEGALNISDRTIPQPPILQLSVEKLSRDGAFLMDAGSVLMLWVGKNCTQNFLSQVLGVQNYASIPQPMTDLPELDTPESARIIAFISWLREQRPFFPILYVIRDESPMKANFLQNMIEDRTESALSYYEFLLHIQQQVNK
UniProt Q9NTJ5, sequence (Q9NTJ5 whole entry, looked up): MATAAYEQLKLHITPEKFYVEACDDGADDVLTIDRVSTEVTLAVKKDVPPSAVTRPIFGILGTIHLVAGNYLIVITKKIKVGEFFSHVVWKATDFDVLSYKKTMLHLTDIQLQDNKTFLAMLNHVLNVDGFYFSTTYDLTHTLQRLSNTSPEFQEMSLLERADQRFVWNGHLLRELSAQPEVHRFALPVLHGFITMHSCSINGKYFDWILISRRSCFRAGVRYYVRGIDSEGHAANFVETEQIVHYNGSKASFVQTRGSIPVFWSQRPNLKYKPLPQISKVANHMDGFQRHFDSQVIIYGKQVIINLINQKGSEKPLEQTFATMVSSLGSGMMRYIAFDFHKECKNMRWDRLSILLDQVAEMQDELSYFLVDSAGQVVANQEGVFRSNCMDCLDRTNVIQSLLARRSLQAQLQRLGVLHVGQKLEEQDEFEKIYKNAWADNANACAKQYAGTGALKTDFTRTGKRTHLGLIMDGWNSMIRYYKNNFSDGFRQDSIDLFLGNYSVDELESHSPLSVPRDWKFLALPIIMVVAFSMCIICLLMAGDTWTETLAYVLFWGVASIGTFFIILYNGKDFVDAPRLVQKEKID
UniProt Q5T160, sequence (Q5T160 whole entry, looked up): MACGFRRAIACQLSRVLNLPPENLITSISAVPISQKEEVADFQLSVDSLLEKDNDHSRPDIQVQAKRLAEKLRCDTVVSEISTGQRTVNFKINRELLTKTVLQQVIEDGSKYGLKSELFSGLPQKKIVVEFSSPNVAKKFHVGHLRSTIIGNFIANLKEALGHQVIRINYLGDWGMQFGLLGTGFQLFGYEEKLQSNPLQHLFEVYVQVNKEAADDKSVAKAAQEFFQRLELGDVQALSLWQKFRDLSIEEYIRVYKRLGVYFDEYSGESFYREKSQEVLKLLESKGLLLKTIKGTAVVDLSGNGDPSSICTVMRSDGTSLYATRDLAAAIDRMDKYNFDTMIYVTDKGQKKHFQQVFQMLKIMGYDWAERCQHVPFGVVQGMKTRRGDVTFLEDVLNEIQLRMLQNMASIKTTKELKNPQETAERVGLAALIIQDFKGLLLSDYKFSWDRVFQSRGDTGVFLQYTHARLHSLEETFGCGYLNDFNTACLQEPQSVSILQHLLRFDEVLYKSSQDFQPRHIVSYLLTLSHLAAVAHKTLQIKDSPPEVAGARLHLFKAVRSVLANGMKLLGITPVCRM
UniProt P11233, sequence (P11233 whole entry, looked up): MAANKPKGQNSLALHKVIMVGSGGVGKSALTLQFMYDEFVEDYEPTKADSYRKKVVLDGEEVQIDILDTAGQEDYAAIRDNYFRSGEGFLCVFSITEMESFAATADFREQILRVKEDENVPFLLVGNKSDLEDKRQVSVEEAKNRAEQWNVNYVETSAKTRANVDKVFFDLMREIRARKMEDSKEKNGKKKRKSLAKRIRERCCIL
UniProt Q99590, sequence (Q99590 whole entry, looked up): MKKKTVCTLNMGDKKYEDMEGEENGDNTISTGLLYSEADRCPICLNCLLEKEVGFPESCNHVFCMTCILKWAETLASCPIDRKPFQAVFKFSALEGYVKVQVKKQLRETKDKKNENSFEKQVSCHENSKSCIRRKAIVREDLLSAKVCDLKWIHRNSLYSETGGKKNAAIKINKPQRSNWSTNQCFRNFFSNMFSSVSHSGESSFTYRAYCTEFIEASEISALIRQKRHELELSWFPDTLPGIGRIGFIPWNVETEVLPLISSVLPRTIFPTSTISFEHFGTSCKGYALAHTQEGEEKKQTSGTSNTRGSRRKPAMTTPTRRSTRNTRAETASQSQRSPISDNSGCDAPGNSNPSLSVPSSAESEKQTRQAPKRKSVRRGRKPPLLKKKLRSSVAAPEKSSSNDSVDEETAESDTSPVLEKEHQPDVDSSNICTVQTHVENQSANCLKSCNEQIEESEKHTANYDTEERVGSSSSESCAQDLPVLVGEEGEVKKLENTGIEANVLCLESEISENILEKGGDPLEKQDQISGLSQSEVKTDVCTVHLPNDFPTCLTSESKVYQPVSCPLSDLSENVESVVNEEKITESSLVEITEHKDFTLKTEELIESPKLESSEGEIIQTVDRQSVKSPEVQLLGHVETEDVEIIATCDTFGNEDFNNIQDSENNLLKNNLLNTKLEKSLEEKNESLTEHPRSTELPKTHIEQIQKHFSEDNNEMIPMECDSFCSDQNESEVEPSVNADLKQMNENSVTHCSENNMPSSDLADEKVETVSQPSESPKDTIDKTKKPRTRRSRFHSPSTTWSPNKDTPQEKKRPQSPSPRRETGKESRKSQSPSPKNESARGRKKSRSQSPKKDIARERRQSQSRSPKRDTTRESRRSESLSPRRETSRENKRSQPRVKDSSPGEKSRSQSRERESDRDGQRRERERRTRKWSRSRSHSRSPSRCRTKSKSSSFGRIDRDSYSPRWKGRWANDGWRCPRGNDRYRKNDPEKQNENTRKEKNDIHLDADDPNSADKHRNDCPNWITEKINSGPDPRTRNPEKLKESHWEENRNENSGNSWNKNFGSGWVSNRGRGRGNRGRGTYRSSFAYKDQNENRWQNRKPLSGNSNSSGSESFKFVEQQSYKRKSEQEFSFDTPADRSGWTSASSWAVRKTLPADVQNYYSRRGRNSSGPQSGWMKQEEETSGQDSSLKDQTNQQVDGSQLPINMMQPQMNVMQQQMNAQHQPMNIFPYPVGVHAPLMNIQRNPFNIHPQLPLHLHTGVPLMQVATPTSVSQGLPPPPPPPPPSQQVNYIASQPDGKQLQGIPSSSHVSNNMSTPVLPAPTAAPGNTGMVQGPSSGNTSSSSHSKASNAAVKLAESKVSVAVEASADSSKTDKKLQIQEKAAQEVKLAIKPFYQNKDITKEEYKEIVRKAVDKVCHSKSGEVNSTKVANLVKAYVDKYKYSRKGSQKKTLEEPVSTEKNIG
UniProt Q96EE3, sequence (Q96EE3 whole entry, looked up): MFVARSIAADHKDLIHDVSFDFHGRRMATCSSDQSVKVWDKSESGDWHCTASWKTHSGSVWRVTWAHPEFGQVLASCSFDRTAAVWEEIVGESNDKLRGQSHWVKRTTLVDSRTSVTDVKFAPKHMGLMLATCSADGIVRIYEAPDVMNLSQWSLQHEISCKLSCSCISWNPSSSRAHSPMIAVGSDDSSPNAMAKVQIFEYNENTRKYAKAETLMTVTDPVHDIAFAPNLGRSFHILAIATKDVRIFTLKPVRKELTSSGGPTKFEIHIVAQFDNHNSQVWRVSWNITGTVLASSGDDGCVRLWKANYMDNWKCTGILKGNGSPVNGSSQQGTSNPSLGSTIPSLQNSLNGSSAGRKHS
UniProt Q8IZV5, sequence (Q8IZV5 whole entry, looked up): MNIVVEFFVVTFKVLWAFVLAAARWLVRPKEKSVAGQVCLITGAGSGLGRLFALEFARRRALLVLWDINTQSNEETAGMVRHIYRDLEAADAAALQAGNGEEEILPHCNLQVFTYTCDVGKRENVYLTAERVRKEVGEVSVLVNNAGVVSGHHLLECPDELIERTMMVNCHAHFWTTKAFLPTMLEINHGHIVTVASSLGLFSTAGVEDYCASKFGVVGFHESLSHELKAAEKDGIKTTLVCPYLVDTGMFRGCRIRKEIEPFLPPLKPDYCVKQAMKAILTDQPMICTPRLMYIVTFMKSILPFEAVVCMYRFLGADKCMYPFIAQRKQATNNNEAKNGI

| Target | log2 fold change [1] | log2 fold change [2] | log2 fold change [3] | log2 fold change [4] | log2 fold change (Nexturastat A) | log2 fold change (vemurafenib) | log2 fold change [5] | log2 fold change [6] | log2 fold change (givinostat) | log2 fold change (barasertib) | log2 fold change [7] | log2 fold change (volasertib) | log2 fold change [8] | log2 fold change (epoxomicin) | log2 fold change [9] | log2 fold change [10] | log2 fold change [11] | log2 fold change (rosiglitazone) | log2 fold change [12] | log2 fold change [13] |
| --- | --- | --- | --- | --- | --- | --- | --- | --- | --- | --- | --- | --- | --- | --- | --- | --- | --- | --- | --- | --- |
| RPS15 (UniProt P62841) | -0.014 | 0.038 | -0.146 | 0.005 | 0.285 | -0.117 | -0.175 | 0.1 | -0.041 | -0.125 | 0.2 | 0.294 | -0.017 | -0.056 | 0 | 0.061 | -0.099 | -0.113 | 0.164 | 0.02 |
| SEC24A (UniProt O95486) | 0.025 | -0.089 | 0 | 0.012 | -0.04 | 0.023 | 0.051 | 0.08 | 0.072 | 0.006 | -0.077 | -0.253 (active) | 0.018 | 0.055 | -0.05 | 0.003 | 0.065 | 0.051 | -0.054 | -0.029 |
| RDH10 (UniProt Q8IZV5) | 0.004 | -0.034 | 0.047 | -0.055 | -0.107 | -0.016 | -0.058 | -0.043 | -0.091 | 0.011 | 0.068 | 0.037 | 0.034 | -0.026 | -0.056 | 0.021 | -0.006 | 0.021 | -0.19 | 0.09 |
| SACM1L (UniProt Q9NTJ5) | 0.08 | -0.024 | -0.004 | 0.031 | -0.03 | 0.052 | 0.069 | 0.043 | 0.028 | 0.049 | -0.193 | -0.534 (active) | -0.001 | 0.019 | 0.029 | -0.019 | 0.033 | 0.021 | -0.076 | 0.031 |
| SCAF11 (UniProt Q99590) | -0.089 | 0.154 | -0.079 | -0.275 | 0.003 | -0.158 | -0.031 | 0.035 | -0.034 | 0.165 | 0.145 | 0.153 | -0.092 | -0.074 | -0.007 | 0.176 | -0.142 | -0.04 | 0.148 | 0.25 |
| SEH1L isoform 1 (UniProt Q96EE3) | -0.004 | 0.015 | 0.005 | -0.019 | 0.011 | 0.005 | 0.048 | -0.033 | 0.005 | 0.008 | -0.044 | 0.466 (active) | -0.019 | -0.057 | -0.009 | -0.041 | -0.013 | -0.01 | -0.054 | 0.027 |
| RARS2 (UniProt Q5T160) | 0.018 | 0.033 | 0.056 | 0.029 | -0.027 | 0.019 | 0.05 | -0.014 | -0.037 | 0.017 | -0.121 | -0.238 (active) | -0.003 | 0.04 | 0.013 | -0.046 | 0.026 | 0.019 | -0.065 | -0.143 |
| RALA (UniProt P11233) | -0.007 | -0.006 | 0.02 | 0.132 | 0.021 | -0.031 | 0.05 | 0.019 | -0.002 | -0.001 | 0.084 | 0.025 | -0.044 | -0.054 | 0.021 | 0.029 | -0.029 | -0.021 | -0.115 | 0.434 (active) |
